Measurements taken from PubChem BioAssay (NCATS).
Records with an inconclusive call do not appear. Activity calls are given as the source filed them. Unless noted, the call rests on the fitted dose curve; in most records, active means well fitted curve in the direction sought with a large enough effect; inconclusive means small, poorly fitted or top-dose-only effect, or another doubt; inactive means no such curve, though single readings can be large; an effect the other way counts as inactive or inconclusive.

Experiments:
[1] = target: ATP-dependent 6-phosphofructokinase (Trypanosoma brucei brucei) (UniProt O15648); assay: qHTS Assay to Find Inhibitors of T. brucei phosphofructokinase: hit validation (AID 492961);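 further: luminescence reports ADP formed as PFK phosphorylates fructose-6-phosphate with ATP; series mostly up to about 51 µM; on the % scale 0 is the no-effect control and ±100 the full control effect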
In short: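 Reaction: 0.1 M triethanolamine pH 8.0, 5 mM MgCl2, F6P 0.5 mM, ATP 0.1 mM, PFK 1.25 nM, 45 min RT. Read-out: ADP-Glo luminescence. Analysis: concentration-response fits, classed by r2 and efficacy.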

[2] = target: Thyrotropin-releasing hormone receptor (Homo sapiens) (UniProt P34981); assay: qHTS for Small Molecule Agonists and Allosteric Enhancers of Human TRH Receptor: Validation Screen for Agonists (AID 493127;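 active means calcium activation more than 3 SD above the typical response in the agonist read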;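 further: intracellular calcium rise by fluo-8 fluorescence before TRH EC20 addition; 0% is about no effect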); conditions: TRH receptor agonist cell assay; at 2 µM; stronger effect = higher value
In short: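 Compounds are added by online pintool to dye-loaded TRHR cells while fluorescence is recorded every second. A rise in calcium signal during the agonist read marks activation; a later 10 nM TRH addition (EC20) serves the separate enhancer mode.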

[3] = target: Galactokinase (Homo sapiens) (UniProt P51570); assay: qHTS Validation Assay for Inhibitors of Human Galactokinase (GALK) (AID 493189); further: 0% is about no effect
In short: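 Enzyme activity is inferred from ATP consumption: human GALK phosphorylates galactose (100 uM) using 35 uM ATP for 1 h at room temperature, and luciferase-based Kinase-Glo Plus reports unconsumed ATP.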

[4] = Validation screen for small molecules that induce DNA re-replication in SW480 colon adenocarcinoma cells (AID 504364); further: 0% is about no effect
In short: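 Image-based qHTS: compounds were incubated with SW480 cells for 48 hr, nuclei stained with Hoechst, and per-nucleus fluorescence intensity scanned to flag cells with excess DNA content.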

[5] = target: Ubiquitin carboxyl-terminal hydrolase 1 (Homo sapiens) (UniProt O94782); assay: Inhibitors of USP1/UAF1: Pilot qHTS (AID 504865);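 further: rhodamine fluorescence freed from ubiquitin-rhodamine substrate followed over time; top concentration of the series differs between compounds; on the % scale 0 is the no-effect control and ±100 the full control effect; nearly all actives have a fitted effect of over 35% in size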
In short: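 Enzyme-free wells gave the negative control, while test wells held 1nM USP1/UAF1 preincubated with compound for 15 min at room temperature. Ub-Rho at 150nM final started the reaction, and fluorescence at 480/540 nm was recorded kinetically.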

[6] = target: Estrogen receptor (Homo sapiens) (UniProt P03372); assay: qHTS assay for small molecule antagonists of estrogen receptor alpha signaling (AID 588513; active means well fitted curve in the direction sought with a large enough effect in the signal ratio, with a control signal flat, not every such curve was filed as active; the % refers to the signal ratio; further: on the % scale 0 is the no-effect control and ±100 the full control effect)
In short: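 Antagonist-mode qHTS in ER-alpha-UAS-bla HEK 293 cells: compound titration, 0.5nM estradiol for 18 h, CCF4 fluorescence, Hill-derived IC50.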

[7] = target: D(1A) dopamine receptor (Homo sapiens) (UniProt P21728); assay: HTS Assay for Allosteric Agonists of the Human D1 Dopamine Receptor: Primary Screen for Potentiators (AID 488982); further: 0% is about no effect
In short: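 Tetracycline-induced HEK293 T-REx cells force-coupled to calcium signalling were incubated overnight at 30 C and dye-loaded at room temperature. Calcium flux over 180 s after compound addition flagged agonists; a further 180 s read after EC20 dopamine flagged potentiators.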

[8] = target: D(1A) dopamine receptor (Homo sapiens) (UniProt P21728); assay: HTS Assay for Allosteric Agonists of the Human D1 Dopamine Receptor: Primary Screen for Antagonists (AID 488983);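 further: calcium flux response to an EC80 dopamine challenge measured with no-wash dye; on the % scale 0 is the no-effect control and ±100 the full control effect; nearly all actives have a fitted effect of over 65% in size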
In short: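 Kinetic fluorescence at 1 cycle/sec tracked intracellular calcium in force-coupled, tetracycline-inducible HEK293 T-REx D1 cells. Loss of response to an EC80 dopamine dose, given 180 s after compound, marked antagonists.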

[9] = Validation screen for small molecules that induce genotoxicity in human embryonic kidney (HEK293T) cells expressing luciferase-tagged ELG1 (AID 493106); further: 0% is about no effect
In short: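 Cells were dispensed at 2,000 per well, then 23 nL compound or DMSO was pinned in. After 16 hr at 37 °C and 5% CO2, ONE-Glo reagent was added. Luciferase activity was measured following 30 min at room temperature.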

[10] = target: ATPase family AAA domain-containing protein 5 (Homo sapiens) (UniProt Q96QE3); assay: Validation screen for small molecules that inhibit ELG1-dependent DNA repair in human embryonic kidney (HEK293T) cells expressing luciferase-tagged ELG1 (AID 493107);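 further: cells co-treated with the DNA-damaging agent 5-fluorouridine alongside compound; series mostly up to about 46 µM; on the % scale 0 is the no-effect control and ±100 the full control effect; inhibitors lower the ELG1-luciferase luminescence signal; nearly all actives have a fitted effect of over 70% in size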
In short: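 Cells are dispensed in 1536-well format, then 5-fluorouridine and compound are pinned in. After a 16 hr incubation at 37 °C and 5% CO2, ONE-Glo is added and luciferase measured on a CCD imager.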

[11] = qHTS for Inhibitors of Cell Surface uPA Generation: Validation Assay (AID 493164);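 further: RAW 264.7 macrophage cells exposed to compound for 18 h; 0% is about no effect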
In short: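 ATP-Lite luminescence read-out: ATP remains high when uPA activity-dependent LF translocation into the cytoplasm is blocked. RAW 264.7 cells, 18 h compound exposure at 37 C; 7-point titration, 2.45 nM to 38.3 uM final.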

[12] = target: Peptidyl-prolyl cis-trans isomerase NIMA-interacting 1 (Homo sapiens) (UniProt Q13526); assay: qHTS Validation Assay to Find Inhibitors of Pin1 (AID 504536; active means well fitted inhibition curve with a large enough effect in the polarisation, with a control signal flat, not every such curve was filed as active; the % refers to the polarisation;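 further: 0% = full Pin1 enzyme wells and -100% = no-enzyme wells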)
In short: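 Fluorescence polarization competition: compounds (titration) displace HiFluor-488-labeled Pin1-1b peptide from Pin1 (0.3 uM final) in pH 7.5 HEPES buffer with DTT, 10 min at room temperature; %Activity normalized to no-enzyme wells, curves fitted.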

[13] = target: Phosphoglycerate kinase, glycosomal (Trypanosoma brucei brucei) (UniProt P07378); assay: qHTS Validation Assay to Find Inhibitors of Phosphoglycerate Kinase (AID 504547);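 further: control wells lack PGK and mark full inhibition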
In short: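 In TEA buffer (100mM, pH 7.6) containing 5mM MgCl2 and 0.01% Tween-20, the GAPDH-coupled PGK reaction proceeded for 60 minutes at room temperature before a single luminescence reading using Kinase-Glo Plus.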

[14] = target: phosphoglycerate mutase (Leishmania major) (UniProt Q4Q090); assay: qHTS Validation Assay to Find Inhibitors of Phosphoglycerate Mutase (AID 504548); further: series mostly up to about 58 µM; on the % scale 0 is the no-effect control and ±100 the full control effect
In short: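 Lm PGAM at 1.25 nM final with substrate in 100 mM TEA pH 7.6, 5 mM MgCl2, 0.01% Tween-20; 45 min at room temperature. Kinase-GloPlus added, 10 min, end-point luminescence read.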

[15] = Inducers of the Endoplasmic Reticulum Stress Response (ERSR) in human glioma: Validation (AID 504836); further: 0% is about no effect
In short: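 Stably transfected U87-MG human glioma cells carrying a GRP78-based luminescent sensor were seeded at 1000 cells/well, pin-dosed with compounds and incubated 16 h. Luciferase reagent was then added, and end-point luminescence was read after 10 min at room temperature.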

[16] = qHTS for Inhibitors of ATXN expression: Validation of Cytotoxic Assay (AID 588349); further: on the % scale 0 is the no-effect control and ±100 the full control effect
In short: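 Titrated compounds are added to cultured HEK293 cells, which are then held at 37 degrees C for 72 hr; loss of intracellular ATP, measured with CellTiter Glo, indicates toxicity.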

[17] = qHTS for Inhibitors of ATXN expression: Validation (AID 588378); further: series mostly up to about 57 µM; on the % scale 0 is the no-effect control and ±100 the full control effect; nearly all actives have a fitted effect of over 75% in size
In short: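 After a 2 h attachment and 24 h compound incubation, HEK293-ATXN2-FFLuc wells are read for fluorescence at 405 nm excitation/525 nm emission as a viability measure, then for Bright-Glo luminescence reflecting ATXN2 expression.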

[18] = Nrf2 qHTS screen for inhibitors: Validation (AID 493153; active means well fitted inhibition curve with a large enough effect in the main read-out, with a control signal flat, not every such curve was filed as active); conditions: viability change: measured here: cytotoxicity max response
In short: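 A549 ARE_Fluc, 5% FBS OPTI-MEM; cpd titration, 18-24 h, 37°C/5% CO2. Read 1: CellTiter-Fluor (Ex 405/Em 525), cytotox. Read 2: luciferase lum, Nrf2 activity.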

Galactokinase (Homo sapiens), sequence (P51570 whole entry, looked up): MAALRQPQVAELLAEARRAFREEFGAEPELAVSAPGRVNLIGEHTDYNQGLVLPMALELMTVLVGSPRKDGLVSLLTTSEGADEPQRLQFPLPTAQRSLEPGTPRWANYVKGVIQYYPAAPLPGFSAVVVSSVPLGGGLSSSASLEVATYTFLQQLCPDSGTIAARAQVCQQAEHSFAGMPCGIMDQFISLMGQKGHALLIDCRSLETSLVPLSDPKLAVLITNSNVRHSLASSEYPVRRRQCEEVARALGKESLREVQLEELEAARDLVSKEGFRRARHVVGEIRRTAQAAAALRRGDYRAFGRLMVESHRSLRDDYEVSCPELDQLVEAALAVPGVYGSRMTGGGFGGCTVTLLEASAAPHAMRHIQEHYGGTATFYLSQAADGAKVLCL
Thyrotropin-releasing hormone receptor (Homo sapiens), sequence (P34981 whole entry, looked up): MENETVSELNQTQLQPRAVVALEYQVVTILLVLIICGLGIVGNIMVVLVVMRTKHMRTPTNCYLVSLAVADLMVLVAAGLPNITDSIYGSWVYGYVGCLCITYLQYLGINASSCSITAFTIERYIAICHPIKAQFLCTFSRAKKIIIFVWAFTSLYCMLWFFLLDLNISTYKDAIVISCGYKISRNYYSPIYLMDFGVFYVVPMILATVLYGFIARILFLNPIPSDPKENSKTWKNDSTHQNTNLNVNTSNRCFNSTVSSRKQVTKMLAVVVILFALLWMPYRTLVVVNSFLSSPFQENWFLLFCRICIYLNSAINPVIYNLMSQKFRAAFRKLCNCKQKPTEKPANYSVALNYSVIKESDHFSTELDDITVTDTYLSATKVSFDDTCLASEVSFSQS
Ubiquitin carboxyl-terminal hydrolase 1 (Homo sapiens), sequence (O94782 whole entry, looked up): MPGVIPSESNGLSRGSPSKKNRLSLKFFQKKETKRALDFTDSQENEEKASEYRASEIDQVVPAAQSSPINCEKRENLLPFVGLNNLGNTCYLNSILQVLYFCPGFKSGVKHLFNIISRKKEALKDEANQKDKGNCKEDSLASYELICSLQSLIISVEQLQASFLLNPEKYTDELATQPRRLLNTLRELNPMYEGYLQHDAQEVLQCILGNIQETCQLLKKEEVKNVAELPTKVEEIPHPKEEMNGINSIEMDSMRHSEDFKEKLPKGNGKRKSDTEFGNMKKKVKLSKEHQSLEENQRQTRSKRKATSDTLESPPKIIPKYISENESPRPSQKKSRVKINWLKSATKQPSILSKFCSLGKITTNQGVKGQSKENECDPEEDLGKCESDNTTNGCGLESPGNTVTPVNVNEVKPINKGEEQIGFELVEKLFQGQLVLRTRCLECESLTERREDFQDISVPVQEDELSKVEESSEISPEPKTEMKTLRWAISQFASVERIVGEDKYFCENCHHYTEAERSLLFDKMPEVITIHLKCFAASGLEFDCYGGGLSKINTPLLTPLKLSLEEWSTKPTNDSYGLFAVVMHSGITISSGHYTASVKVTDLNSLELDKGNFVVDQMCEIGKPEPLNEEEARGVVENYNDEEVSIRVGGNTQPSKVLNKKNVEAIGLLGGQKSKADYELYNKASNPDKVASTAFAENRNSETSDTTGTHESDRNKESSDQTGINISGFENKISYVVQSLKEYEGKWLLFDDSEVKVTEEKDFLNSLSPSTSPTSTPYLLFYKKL
ATP-dependent 6-phosphofructokinase (Trypanosoma brucei brucei), sequence (O15648 whole entry, looked up): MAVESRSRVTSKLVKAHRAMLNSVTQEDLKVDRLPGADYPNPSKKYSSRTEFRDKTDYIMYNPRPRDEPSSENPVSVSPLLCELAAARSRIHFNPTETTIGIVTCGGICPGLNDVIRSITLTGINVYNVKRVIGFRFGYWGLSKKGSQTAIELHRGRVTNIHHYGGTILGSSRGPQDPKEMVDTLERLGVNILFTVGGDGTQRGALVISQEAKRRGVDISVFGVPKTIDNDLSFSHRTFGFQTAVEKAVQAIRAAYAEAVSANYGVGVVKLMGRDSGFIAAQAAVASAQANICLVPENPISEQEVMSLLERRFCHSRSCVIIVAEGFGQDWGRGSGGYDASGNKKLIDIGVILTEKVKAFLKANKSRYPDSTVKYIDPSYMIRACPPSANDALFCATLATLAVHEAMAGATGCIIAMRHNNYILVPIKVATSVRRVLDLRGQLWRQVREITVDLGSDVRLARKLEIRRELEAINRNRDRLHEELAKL
phosphoglycerate mutase (Leishmania major), sequence (Q4Q090 1-553): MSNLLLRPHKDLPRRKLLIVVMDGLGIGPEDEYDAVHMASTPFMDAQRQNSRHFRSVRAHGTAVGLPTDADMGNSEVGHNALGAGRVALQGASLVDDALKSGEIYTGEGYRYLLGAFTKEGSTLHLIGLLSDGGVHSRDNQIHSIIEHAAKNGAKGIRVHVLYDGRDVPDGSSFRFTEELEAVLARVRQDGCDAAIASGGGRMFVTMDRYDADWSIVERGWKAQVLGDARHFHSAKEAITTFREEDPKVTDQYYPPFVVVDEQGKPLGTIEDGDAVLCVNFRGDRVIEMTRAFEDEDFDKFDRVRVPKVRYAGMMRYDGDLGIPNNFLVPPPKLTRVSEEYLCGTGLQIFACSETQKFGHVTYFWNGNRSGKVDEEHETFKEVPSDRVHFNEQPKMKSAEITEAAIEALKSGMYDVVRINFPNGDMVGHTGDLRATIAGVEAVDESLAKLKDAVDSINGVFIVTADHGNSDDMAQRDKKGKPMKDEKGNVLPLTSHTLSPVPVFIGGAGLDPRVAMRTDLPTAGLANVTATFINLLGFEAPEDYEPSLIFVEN
Phosphoglycerate kinase, glycosomal (Trypanosoma brucei brucei), sequence (P07378 whole entry, looked up): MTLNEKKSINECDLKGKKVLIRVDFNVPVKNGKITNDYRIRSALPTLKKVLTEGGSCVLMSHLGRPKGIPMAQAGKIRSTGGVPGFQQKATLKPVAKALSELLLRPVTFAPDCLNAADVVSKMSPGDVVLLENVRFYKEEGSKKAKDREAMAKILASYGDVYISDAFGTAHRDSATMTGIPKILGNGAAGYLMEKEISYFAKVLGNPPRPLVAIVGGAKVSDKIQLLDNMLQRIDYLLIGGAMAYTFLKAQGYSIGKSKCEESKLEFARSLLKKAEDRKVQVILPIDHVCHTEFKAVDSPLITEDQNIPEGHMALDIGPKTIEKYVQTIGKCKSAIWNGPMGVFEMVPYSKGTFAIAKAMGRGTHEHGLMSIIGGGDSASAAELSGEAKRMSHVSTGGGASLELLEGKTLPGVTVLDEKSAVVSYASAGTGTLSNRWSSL
D(1A) dopamine receptor (Homo sapiens), sequence (P21728 whole entry, looked up): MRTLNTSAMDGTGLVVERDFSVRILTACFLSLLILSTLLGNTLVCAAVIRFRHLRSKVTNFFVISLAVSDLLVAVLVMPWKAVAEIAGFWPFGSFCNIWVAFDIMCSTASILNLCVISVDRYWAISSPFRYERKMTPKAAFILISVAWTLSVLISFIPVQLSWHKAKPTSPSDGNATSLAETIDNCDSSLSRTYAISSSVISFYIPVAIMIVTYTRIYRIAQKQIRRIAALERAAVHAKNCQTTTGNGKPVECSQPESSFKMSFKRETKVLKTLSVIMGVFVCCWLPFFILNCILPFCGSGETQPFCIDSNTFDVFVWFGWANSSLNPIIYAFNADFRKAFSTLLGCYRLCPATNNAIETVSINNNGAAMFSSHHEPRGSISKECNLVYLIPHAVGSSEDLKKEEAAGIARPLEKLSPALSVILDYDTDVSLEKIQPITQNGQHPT
Peptidyl-prolyl cis-trans isomerase NIMA-interacting 1 (Homo sapiens), sequence (Q13526 whole entry, looked up): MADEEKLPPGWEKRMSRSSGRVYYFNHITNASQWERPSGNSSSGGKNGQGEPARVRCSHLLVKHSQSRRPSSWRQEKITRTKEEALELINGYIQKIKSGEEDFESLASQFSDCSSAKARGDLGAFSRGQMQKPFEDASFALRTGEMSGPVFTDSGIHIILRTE
Estrogen receptor (Homo sapiens), sequence (P03372 whole entry, looked up): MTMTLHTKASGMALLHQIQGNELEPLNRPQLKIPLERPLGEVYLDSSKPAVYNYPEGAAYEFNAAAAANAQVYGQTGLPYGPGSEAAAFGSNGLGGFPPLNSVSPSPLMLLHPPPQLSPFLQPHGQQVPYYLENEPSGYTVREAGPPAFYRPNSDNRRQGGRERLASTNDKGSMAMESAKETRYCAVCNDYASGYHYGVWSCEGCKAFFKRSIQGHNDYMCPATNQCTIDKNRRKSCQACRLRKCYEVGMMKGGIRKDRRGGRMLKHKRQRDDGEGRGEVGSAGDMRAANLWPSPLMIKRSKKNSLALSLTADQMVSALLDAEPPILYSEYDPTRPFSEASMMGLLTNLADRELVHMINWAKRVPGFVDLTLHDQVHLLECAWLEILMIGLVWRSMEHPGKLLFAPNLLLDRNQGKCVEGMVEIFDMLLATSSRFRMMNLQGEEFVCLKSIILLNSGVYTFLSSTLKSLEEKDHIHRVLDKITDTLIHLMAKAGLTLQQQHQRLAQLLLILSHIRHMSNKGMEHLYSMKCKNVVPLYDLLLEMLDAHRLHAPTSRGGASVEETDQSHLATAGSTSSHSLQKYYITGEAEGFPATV

C[C@]12CCC(=O)C=C1CC[C@@H]1[C@@H]2CC[C@]2(C)C(=O)CC[C@@H]12
inactive: outcome [1] | activation [2] 2.12% | outcome [3] | outcome [4] | Potency [5] | outcome [6]

Clc1ccc2c(c1)C(c1ccccc1)=NCc1nncn1-2
inactive: outcome [1] | Potency [5]

CC(C)=CC1C(C(=O)OCN2C(=O)C3=C(CCCC3)C2=O)C1(C)C (stereo unspecified)
inactive: outcome [1]

CCCCCCCCCC(=O)O[C@H]1CC[C@H]2[C@@H]3CCC4=CC(=O)CC[C@@H]4[C@H]3CC[C@]12C
inactive: outcome [1]

CN1C(=O)NC(=O)C(C)(C2=CCCCC2)C1=O (stereo unspecified)
inactive: outcome [1] | Potency [5]

O=C(O)CCCc1ccc(N(CCCl)CCCl)cc1
inactive: outcome [7] | outcome [8] | outcome [9] | outcome [10] | activation [2] -4.56% | outcome [11] | outcome [3] | outcome [4] | outcome [12] | outcome [13] | outcome [14] | outcome [15] | Potency [5] | outcome [16] | outcome [17] | outcome [6]

O=C(Nc1ccc(Br)cc1)c1cc(Br)cc(Br)c1O
inactive: outcome [1]

O=P1(N(CCCl)CCCl)NCCCO1 (stereo unspecified)
-1.15%: viability change [18]
inactive: outcome [7] | outcome [8] | outcome [9] | outcome [10] | activation [2] -0.25% | outcome [18] | outcome [11] | outcome [3] | outcome [4] | outcome [12] | outcome [13] | outcome [14] | outcome [15] | Potency [5] | outcome [16] | outcome [17] | outcome [6]

CC(C)C[C@H]1C(=O)N2CCC[C@H]2[C@]2(O)O[C@](NC(=O)[C@@H]3C=C4c5cccc6[nH]c(Br)c(c56)C[C@H]4N(C)C3)(C(C)C)C(=O)N12
inactive: outcome [7] | outcome [9] | outcome [15] | Potency [5]

C=C(C)[C@H]1CN[C@H](C(=O)O)[C@H]1CC(=O)O
inactive: outcome [7] | outcome [8] | outcome [1] | outcome [9] | outcome [10] | activation [2] 1.12% | outcome [18] | outcome [11] | outcome [3] | outcome [4] | outcome [12] | outcome [13] | outcome [14] | outcome [15] | Potency [5] | outcome [16] | outcome [17]
1.68%: viability change [18]

CC(C)c1cccc(C(C)C)c1O
inactive: outcome [7] | outcome [9] | outcome [10] | activation [2] -6.88% | outcome [18] | outcome [11] | outcome [3] | outcome [4] | outcome [12] | outcome [13] | outcome [14] | outcome [15] | Potency [5] | outcome [16] | outcome [17] | outcome [6]
0.059%: viability change [18]
